Assay outcomes (PubChem BioAssay)
DUX4 inh – blocks DUX4-driven transcriptional activation; 293T-iDUX4 ZSCAN4-Gaussia luciferase reporter, 24 h; stronger effect = lower value; activity change, negative = inhibition, % (no concentration beside the values); 0.8% of 37,000 active;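 active = mean inhibition of at least 10% in the main channel, exceeding the control channel by a set limit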
Of the large screens only hits and unclear results are named; the others gave an inactive call; ! = a repeat was not active. This excerpt belongs to a sample that is enriched for hits.

CC=Cc1ccc2n(c1=O)C[C@H]1[C@H](CO)[C@@H](C(=O)NCCc3ccccc3)N(C(C)=O)[C@@H]21 (mixture of isomers)	none
O=C(C[C@@H]1C=C[C@@H](NC(=O)CN2CCOCC2)[C@@H](CO)O1)NCc1cccc(F)c1	none
CC(=O)N1C[C@@H]2[C@H](c3ccccc31)[C@@H](CO)N2C(=O)CC1CC1	none
COc1cccc(S(=O)(=O)N2[C@@H]3CNC[C@H]2C3c2ccc(-c3ccccc3F)cc2)c1 (stereo partly drawn)	none
COc1ccccc1CN1C[C@@H]2N[C@H](C1)C2c1ccc(-c2ccccc2)cc1 (stereo partly drawn)	DUX4 inh -46
O=S(=O)(c1ccccc1)N1CCCCN2[C@@H](CO)[C@@H](c3ccc(C#CC4CCCC4)cc3)[C@@H]2C1	none
O=C(c1cccc(F)c1)N1CCCCN2[C@H](C1)[C@H](c1ccc(/C=C/c3ccccc3)cc1)[C@@H]2CO	none
Cc1cccc(-c2ccc(C3[C@@H]4CN(C(=O)Nc5ccccc5)C[C@H]3N4)cc2)c1 (stereo partly drawn)	none
O=C(C[C@H]1C=C[C@@H](NS(=O)(=O)c2ccc(F)cc2)[C@@H](CO)O1)NCc1ccncn1	none
CCC(=O)N1CCCCN2[C@@H](CO)[C@H](c3ccc(/C=C/c4ccccc4)cc3)[C@@H]2C1	DUX4 inh -16.2
C[C@H]1CN([C@@H](C)CO)C(=O)c2c(c3ccccc3n2C)-c2ccccc2CO[C@@H]1CN(C)Cc1ccc(C(=O)O)cc1	none
CN(C)C(=O)c1cccc(-c2ccc(C3[C@@H]4CN(C(=O)Nc5ccccc5F)C[C@H]3N4)cc2)c1 (stereo partly drawn)	none
CN1C(=O)c2cc(NC(=O)c3cscn3)ccc2OC[C@H]2O[C@@H](CC(=O)N3CCOCC3)CC[C@@H]21	none
CN(C)CC(=O)Nc1ccc2c(c1)[C@@H]1C[C@H](CC(=O)NCC3CC3)O[C@H](CO)[C@@H]1O2	none
COc1ccc(C#Cc2ccc([C@@H]3[C@@H](CO)N4CCCCN(Cc5ccccc5F)C[C@@H]34)cc2)cc1	DUX4 inh -29.9
COc1ccc2c3c([nH]c2c1)[C@@H](CO)N(C(=O)Cc1ccccc1)CC31CN(C(=O)Cc2ccccc2)C1	none
CCNC(=O)C[C@H]1CC[C@@H](NC(=O)C2CC2)[C@@H](CO)O1	none
COc1cccc(S(=O)(=O)N2CCCCN3[C@@H](CO)[C@@H](c4ccc(C#CC5CC5)cc4)[C@@H]3C2)c1	none
CCS(=O)(=O)N1CC2(CN(Cc3ccccc3F)[C@@H](CO)c3[nH]c4cc(OC)ccc4c32)C1	DUX4 inh -46
COc1ccc2c3c(n(C)c2c1)[C@@H](CO)N(Cc1ccncc1)CC31CN(C(=O)Cc2ccncc2)C1	none
COc1cccc(CN2C[C@@H]3N[C@H](C2)C3c2ccc(-c3ccccc3F)cc2)c1 (stereo partly drawn)	DUX4 inh -19!
COCC(=O)N1CCC2(CC1)CN(Cc1ccccc1Cl)[C@H](CO)c1[nH]c3cc(OC)ccc3c12	none
COc1cc(CN2CC3(CCN(C(=O)Nc4cccc(F)c4)CC3)c3c(n(C)c4cc(OC)ccc34)[C@H]2CO)cc(OC)c1	DUX4 inh -37
COc1cc(CN2CC3(CCN(C(=O)NC(C)C)CC3)c3c(n(C)c4cc(OC)ccc34)[C@H]2CO)cc(OC)c1	none
Cc1cccc(-c2ccc(C3[C@@H]4CN(Cc5cccnc5)C[C@H]3N4)cc2)c1 (stereo partly drawn)	none
COc1ccc2c3c([nH]c2c1)[C@H](CO)N(Cc1ccc(Cl)cc1)CC31CCN(C(=O)CN(C)C)CC1	none
Cn1cnc(S(=O)(=O)N2C[C@H](O)COC[C@@H]3O[C@@H](CC(=O)NCc4cc(F)cc(F)c4)CC[C@H]32)c1	none
COc1ccc2c3c(n(C)c2c1)[C@@H](CO)N(C(=O)c1ccccc1)CC31CN(C)C1	none
C[C@@H]1CN([C@H](C)CO)C(=O)c2ccccc2-c2ccccc2CO[C@H]1CN(C)S(=O)(=O)c1cccc(F)c1	none
C[C@H]1CN([C@@H](C)CO)C(=O)c2c(c3ccccc3n2C)-c2ccccc2CO[C@H]1CN(C)S(C)(=O)=O	none
CN1[C@@H]2Cn3c(cccc3=O)[C@H]1[C@@H](C(=O)NCC1CCCCC1)[C@@H]2CO	none
C[C@@H]1CN([C@@H](C)CO)C(=O)c2c(c3ccccc3n2C)-c2ccccc2CO[C@@H]1CN(C)Cc1ccc(O)cc1	none
OC[C@@H]1[C@@H](c2ccc(C#Cc3ccccc3F)cc2)[C@@H]2CN(CC3CCOCC3)CCCCN12	DUX4 inh -28.1
O=C(C[C@H]1CC[C@@H]2[C@H](COC[C@H](O)CN2C(=O)c2ccc3c(c2)OCO3)O1)NCCN1CCCCC1	none
O=C(NC1CCC1)[C@H]1[C@H](CO)[C@H]2Cn3c(ccc(C4=CCCC4)c3=O)[C@@H]1N2CC1CC1	none
COc1ccc(C(=O)Nc2ccc3c(c2)OC[C@H](C)NC[C@H](C)[C@@H](OC)CN(C)C3=O)cc1	none
COc1ccc2c3c(n(C)c2c1)[C@@H](CO)N(C)CC31CN(C(=O)Nc2cccc(F)c2)C1	none
COCC(=O)N1CCC2(CC1)CN(Cc1cccc(Cl)c1)[C@H](CO)c1[nH]c3cc(OC)ccc3c12	none
CN(C)C(=O)C[C@H]1C[C@@H]2c3cc(NC(=O)Nc4ccc(F)cc4)ccc3O[C@@H]2[C@@H](CO)O1	none
C[C@H](CO)N1C[C@H](C)[C@H](CN(C)S(=O)(=O)CC(F)(F)F)OCc2ccccc2-c2c(n(C)c3ccccc23)C1=O	DUX4 inh -32.8
CC(C)CC#Cc1ccc([C@@H]2[C@H]3CN(S(=O)(=O)c4ccc(F)cc4)CCCCN3[C@H]2CO)cc1	DUX4 inh -22
CCCNC(=O)N1C[C@H](C)[C@H](OC)CN(C)C(=O)c2cc(NS(=O)(=O)CC(F)(F)F)ccc2OC[C@H]1C	none
COc1ccc2c3c([nH]c2c1)[C@H](CO)N(Cc1cccc(Cl)c1)CC31CCN(C(C)=O)CC1	DUX4 inh -67
COc1cccc(CN2C[C@@H]3N[C@H](C2)C3c2ccc(-c3ccncc3)cc2)c1 (stereo partly drawn)	DUX4 inh -26!
CN(C)C(=O)c1cccc(-c2ccc(C3[C@@H]4CN(Cc5cncnc5)C[C@H]3N4)cc2)c1 (stereo partly drawn)	none
O=C(c1cccc(F)c1)N1CCCCN2[C@H](CO)[C@H](c3ccc(-c4ccccc4)cc3)[C@H]2C1	none
COc1cccc(-c2ccc(C3[C@H]4CNC[C@@H]3N4Cc3ccccc3F)cc2)c1 (stereo partly drawn)	none
Cc1ccccc1S(=O)(=O)N1C[C@@H](O)COC[C@@H]2O[C@@H](CC(=O)O)CC[C@H]21	none
CCS(=O)(=O)N1CC2(CN(Cc3ccc4c(c3)OCO4)[C@@H](CO)c3[nH]c4cc(OC)ccc4c32)C1	none
CCCNC(=O)N1CC2(CN(C(=O)c3ccncc3)C2)c2c([nH]c3cc(OC)ccc23)[C@@H]1CO	none
COCC#Cc1ccc([C@@H]2[C@H](CO)N3CCCCN(S(=O)(=O)c4ccc(OC)cc4)C[C@@H]23)cc1	none
CC=Cc1ccc2n(c1=O)C[C@@H]1[C@@H](CO)[C@H](C(=O)NCC(F)(F)F)[C@H]2N1C(=O)CC (mixture of isomers)	none
OC[C@@H]1[C@H](c2ccc(C#Cc3ccccc3F)cc2)[C@@H]2CN(CC3CCOCC3)CCCCN12	none
CCCNC(=O)C[C@@H]1CC[C@H]2[C@@H](COC[C@H](O)CN2C(=O)CC)O1	none
C[C@H](CO)N1C[C@H](C)[C@H](CN(C)CC2CCCCC2)Oc2ccc(NS(=O)(=O)c3cn(C)cn3)cc2C1=O	none
COc1ccc2c3c(n(C)c2c1)[C@@H](CO)N(C(=O)c1ccc(F)cc1)CC31CCN(CC2CC2)CC1	none
Cc1ccc(-c2ccc(C3[C@@H]4CN(Cc5cccnc5)C[C@H]3N4)cc2)cc1 (stereo partly drawn)	DUX4 inh -22!
O=C(c1ccncc1)N1C[C@@H]2N[C@H](C1)C2c1ccc(-c2ccncc2)cc1 (stereo partly drawn)	none
